eLon inh = inhibitors of E. coli Lon protease, primary screen, biochemical, fluorescence polarization; P0A9M0; purified E. coli Lon protease; inhibition, % at 7.94 µM; 0.42% of 360,000 active; in the data active means inhibition above about 13%, passing the limit was not always enough;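 further: 0% = enzyme with probe and DMSO and 100% = no enzyme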
Target sequence (P0A9M0 whole entry, looked up): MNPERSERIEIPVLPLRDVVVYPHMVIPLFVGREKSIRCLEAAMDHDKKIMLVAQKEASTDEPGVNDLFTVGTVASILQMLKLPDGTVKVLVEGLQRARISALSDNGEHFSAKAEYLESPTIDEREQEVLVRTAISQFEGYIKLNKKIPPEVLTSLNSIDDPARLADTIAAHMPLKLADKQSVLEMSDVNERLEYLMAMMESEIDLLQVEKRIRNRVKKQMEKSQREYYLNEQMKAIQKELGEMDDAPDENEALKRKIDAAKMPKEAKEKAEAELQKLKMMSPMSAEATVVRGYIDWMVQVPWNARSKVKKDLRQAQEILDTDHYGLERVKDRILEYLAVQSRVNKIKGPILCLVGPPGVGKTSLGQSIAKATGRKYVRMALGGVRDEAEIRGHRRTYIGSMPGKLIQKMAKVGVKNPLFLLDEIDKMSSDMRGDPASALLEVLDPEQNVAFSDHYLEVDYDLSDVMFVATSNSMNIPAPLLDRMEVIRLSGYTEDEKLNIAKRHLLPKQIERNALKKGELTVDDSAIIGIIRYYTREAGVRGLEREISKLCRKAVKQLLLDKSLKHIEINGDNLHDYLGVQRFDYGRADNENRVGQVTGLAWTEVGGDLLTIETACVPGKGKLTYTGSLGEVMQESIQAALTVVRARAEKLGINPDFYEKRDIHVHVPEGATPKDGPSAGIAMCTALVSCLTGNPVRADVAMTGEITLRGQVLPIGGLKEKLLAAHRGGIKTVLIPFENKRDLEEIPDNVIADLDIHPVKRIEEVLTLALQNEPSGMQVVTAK
RTF Ca sens act = cardiac RTF calcium sensitivity activators, primary screen, biochemical, IANBD-TnC fluorescence, EC20 calcium. IANBD-labeled TnC RTF fluorescence at EC20 calcium; 0% EC20 calcium, 100% full calcium. activation, % at 7.2 µM. 0.24% of 340,000 active;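 active means activation above the mean over all tested compounds plus 3 SD, cut at about 30% in these data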;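 further: rise in fluorescence read as greater calcium sensitivity of cardiac thin filaments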
LANA-H2A inh = blockers of LANA interaction with H2A/H2B – biochemical, FP readout, HTS, primary screen; Protein LANA1 (Human herpesvirus 8 type P (isolate GK18)), Q9QR71; cell-free LANA-H2A/H2B peptide, fluorescence polarization; inhibition, % (no concentration beside the values); 0.6% of 320,000 active; in the data active means inhibition mostly above about 10%, no sharp cut-off; inactive means mostly below about 6.7%
LANA DNA inh = inhibitors of KSHV C-LANA binding to DNA, primary screen, biochemical, fluorescence polarization, FAM-LBS DNA, MBP-C-LANA, single point. 0.078% of 340,000 active. Kaposi's sarcoma herpesvirus LANA C-terminal domain (residues 932-1162) DNA binding. inhibition, % at 9 µM;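 active means highest replicate inhibition at or above 60% at 9 µM, even if other replicates fall short; inactive means all replicates below 60% inhibition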;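 further: 0% = neutral control wells and 100% = 4 µM acridine orange control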
RTF Ca sens inh = cardiac RTF calcium sensitivity inhibitors, primary screen, biochemical, IANBD-TnC fluorescence, EC70 calcium | Troponin I, cardiac muscle (Homo sapiens) + Troponin T, cardiac muscle (Homo sapiens) + … | inhibition, % at 7.15 µM | 0.12% of 340,000 active | IANBD-labeled cardiac RTF, Ca2+ fluorescence | AID 493244, 2011;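 active means inhibition above the mean inhibition of all tested compounds plus 3 SD, cut at about 17% in these data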;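 further: assay run at fixed EC70 calcium of 1.6 mM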
Keap1-Nrf2 PPI = Keap1-Nrf2 protein-protein interaction inhibitors, primary screen, biochemical, fluorescence polarization, single point | AID 504523, 2011 | Keap1 Kelch-Nrf2 peptide fluorescence polarization, 1536-well | inhibition, % at 9.4 µM | 0.15% of 340,000 active; in the data active means inhibition above about 12%;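 further: human Keap1 Kelch domain with fluorescein labeled Nrf2 9mer peptide probe; 0% = neutral control wells and 100% = peptide positive control; higher means more block of Keap1 binding to Nrf2 peptide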
RTF Ca inh conf = cardiac RTF calcium sensitivity inhibitors, confirmation, biochemical, fluorescence readout; reconstituted cardiac thin filaments; inhibition, % at 7.15 µM; shares compounds with RTF Ca sens inh; 8% of 360 active; in the data active means inhibition above about 18%
* = called active by the depositor; x = not tested or not shown; ! = a repeat was not active. Shown are actives, neighbours in structure and some others; about 1.3% of the full set was active somewhere.

SMILES	eLon inh	RTF Ca sens act	LANA-H2A inh	LANA DNA inh	RTF Ca sens inh	Keap1-Nrf2 PPI	RTF Ca inh conf
O=C(O)c1ccc2c(c1)[C@@H]1C=CC[C@@H]1[C@H](c1ccccn1)N2	17	-37	3	98*	86*	6	22*
CCCCOc1ccc(/C=C/C(=O)OCC(=O)N2CC(=O)Nc3ccccc32)cc1OCC	-4	-2	-6	-1	-6	0	x
CN(C)C(CNC(=O)c1cc(-c2ccco2)nc2ccccc12)c1ccccc1 (stereo unspecified)	-2	-8	-3	-1	-9	-2	x
Cn1c(SCC(=O)N2c3ccccc3Sc3ccccc32)nc2ccccc21	7	6	-1	0	19*	-3	-5
O=C(N/N=C/c1cn(Cc2cccc(F)c2)c2ccccc12)c1cc(O)cc(O)c1	-1	-15	-2	19	21*	0	6
O=C(N/N=C/c1cccc(F)c1)c1cc(-c2ccco2)nc2ccccc12	-8	-15	7	-3	17*	-6	0
COc1ccc(-c2ocnc2C(=O)NCc2nn(-c3ccccc3)nc2C)cc1	4	-4	-3	-1	1	-3	x
OCCCCNCc1ccc(OCc2ccc(Cl)cc2)cc1	3	-16	-3	-1	17*	0	-1
Cc1c(COc2ccc3ccccc3c2)nnn1CC(=O)NS(=O)(=O)c1ccccc1C(F)(F)F	-12	x	x	x	x	x	x
CC1(C)CC(=O)C(Sc2ccccc2)=C(O)C1	-8	2	5	2	56*	-2	1
CN=c1scc(-c2cccs2)n1/N=C/c1ccccc1O	-5	-5	0	2	17*	1	-7
O=C(COc1ccc2ccccc2c1)Nc1nccs1	-2	-2	-1	0	-23	-4	x
CC/C(=C(\c1ccc(O)cc1)c1ccc(OCCN(C)C)cc1)c1ccccc1	1	2	2	0	18*	-2	-1
CCOc1ccccc1-c1nc(-c2ccc(NC(=O)Cc3ccccc3OC)cc2)no1	-1	1	3	-1	18*	1	-4
COC(=O)C1=C(C)N(C)C(=O)NC1c1c(O)ccc2ccccc12 (stereo unspecified)	0	-6	2	-1	5	-4	x
CCOc1ccc(/C(O)=C2/C(=O)C(=O)N(c3ccccn3)C2c2ccc(Cl)cc2)c(C)c1 (stereo unspecified)	0	-2	5	0	-2	-1	x
Cc1cc(C)c(C)c(S(=O)(=O)NCCN2CCOCC2)c1C	13	2	-2	2	-1	0	x
CC1(C)CCCN(C(=O)c2coc(=O)c(Br)c2)C1	-6	-17	x	64*	22*	-4	2
CC1CCCCN1C(=O)Cn1cnc2cc([N+](=O)[O-])ccc2c1=O (stereo unspecified)	10	-2	1	-1	18*	6	-5
CN(C)S(=O)(=O)c1ccc2c(c1)C(=O)c1cc(S(=O)(=O)N(C)C)ccc1CC2	-2	0	-19	0	-7	1	x
COC(=O)c1ccc(-c2noc(CN(C)Cc3ccncc3C)n2)cc1	-6	-2	-1	-1	-2	-3	x
COc1cccc(C(=O)N2CCC(n3nccc3NC(=O)CCOc3ccccc3)CC2)c1	-14	2	4	1	-14	5	x
O=C(Nc1ccccc1)c1nsnc1C(=O)Nc1ccccc1	2	1	1	-1	-12	0	x
COCCCC/C(=N\OCCN)c1ccc(C(F)(F)F)cc1	-8	3	-2	-1	20*!	-4	2
C[C@H](O)CC(=O)O	-17	-8	1	0	19*!	-3	-3
SMILES	eLon inh	RTF Ca sens act	LANA-H2A inh	LANA DNA inh	RTF Ca sens inh	Keap1-Nrf2 PPI	RTF Ca inh conf
CN(C)C(=O)C1CC(=O)OC12CCCCC2 (stereo unspecified)	15	15	0	0	1	-1	x
CCN(CC)c1ccc(C(=C2C=CC(=[N+](CC)CC)C=C2)c2ccc(N(CC)CC)cc2)cc1	-2	-25	x	-1	23*	1	10
CCC(=O)N1CCCC(C(=O)c2ccc(-c3ccccc3)cc2)C1 (stereo unspecified)	-4	-11	-1	3	-5	3	x
CCc1cccc(NC(=O)C2CCCN(S(=O)(=O)c3cccs3)C2)c1 (stereo unspecified)	6	4	-1	0	24*	2	-2
CCc1cc(C(=O)N/N=C/c2ccc(OC)cc2)c2ccccc2n1	0	-9	7	-1	18*	-1	-5
O=[N+]([O-])c1ccc(OCc2cccc(COc3ccc([N+](=O)[O-])cc3)n2)cc1	-9	1	-1	3	17*	-6	-4
N#Cc1ccsc1NC(=O)COC(=O)c1cc2ccccc2cc1O	-2	2	4	-1	-3	-2	x
CCOC(=O)c1ccc(NC(=S)N(CCCN2CCN(CC)CC2)Cc2cccs2)cc1	1	-4	0	1	17*	0	-2
NS(=O)(=O)c1cc(C(=O)O)cc(N2CCCC2)c1Oc1ccccc1	-4	0	-3	-1	19*	-1	-3
CCOc1ccc(NC(=O)CC(c2ccccc2)c2ccc(F)cc2)cc1 (stereo unspecified)	3	-3	-2	1	-13	-2	x
CC(=O)/C(=N/Nc1ccccc1[N+](=O)[O-])N1CCCc2ccccc21	-5	x	1	x	x	x	x
CCOC(=O)C1=C(C)N(Cc2ccc(C(=O)O)cc2)C(=O)NC1c1ccc([N+](=O)[O-])cc1 (stereo unspecified)	-1	6	1	1	18*	-5	-2
Cc1ccc(C(=O)NCC(=O)N/N=C/c2cccs2)cc1[N+](=O)[O-]	4	-1	-2	-1	8	-3	x
O=C(COc1ccccc1Cl)NC(=O)NC1CCCCC1	-5	8	-1	-1	7	-2	x
Cc1ccc(N2CC(C(=O)N3CCN(c4ccccc4)CC3)CC2=O)cc1 (stereo unspecified)	5	4	1	1	17*	0	-4
Cc1cc2cc(CCNC(=O)c3ccc(C)c([N+](=O)[O-])c3)c(=O)[nH]c2cc1C	0	-12	0	0	-14	5	x

Screens as filed in PubChem BioAssay.
